The text below walks through data of PubChem BioAssay (NCATS).

Results filed as inconclusive are left out. The source made the active and inactive calls. Unless noted, calls follow the shape of the dose curve; as a rule, active = well fitted curve in the direction sought with a large enough effect; inconclusive = small, poorly fitted or top-dose-only effect, or another doubt; inactive = no such curve, though single readings can be large; an effect the other way counts as inactive or inconclusive.

For assay [1], the target named is DNA repair nuclease/redox regulator APEX1 (Homo sapiens) (UniProt P27695). Put plainly: qHTS Validation Assay for Inhibitors of the Human Apurinic/apyrimidinic Endonuclease 1 (APE1) (AID 1705; also: potency is read from the fitted curve at half-maximal effect;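 as to activity change, negative = inhibition: TAMRA fluorescence gain over two minutes as APE1 cuts a quenched THF abasic duplex; % is scaled to controls: 0 for no effect and ±100 for the full control effect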). The procedure, abridged:
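Endonuclease activity of human APE1 is followed as dequenching when the enzyme incises a tetrahydrofuran abasic site in a short duplex labelled 5'-TAMRA/3'-BHQ-2 (50 nM final), after 15 min enzyme–compound preincubation at room temperature.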
For orientation: In qHTS, concentration-response curves come from the screen itself.

Assay [2] can be described thus: Counterscreen for APE1 Inhibitors: Fluorescent Dye Displacement Validation Assay (AID 1707).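 Also: plate controls were ThO with dsDNA and no compound for no effect and ThO without dsDNA for full effect.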 An outline of the steps: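 Thiazole Orange (250 nM) bound to 50 nM TAMRA-labelled dsDNA with tetrahydrofuran abasic site; displacement by DNA-binding compounds lowers fluorescence. Buffer 50 mM Tris-HCl pH 7.5, 50 mM NaCl, 2 mM MgCl2, 0.01% Tween-20; endpoint read at 480/540 nm.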
(The purpose of a counterscreen is to sort out artefacts and off-target activity.)

The target of assay [3] is Endonuclease 4 (Escherichia coli (strain K12)) (UniProt P0A6C1). Put plainly: Counterscreen for APE1 Inhibitors: qHTS Validation Assay for Inhibitors of Endonuclease IV (AID 1708). Also: % is scaled to controls: 0 for no effect and ±100 for the full control effect. An outline of the steps: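 Enzymatic AP-site incision assay using a double-stranded THF substrate labelled with TAMRA and BHQ-2; released fluorescence signals activity. Enzyme 2 nM, substrate 50 nM, 15 min compound preincubation.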

Assay [4] can be described thus: qHTS for differential inhibitors of proliferation of Plasmodium falciparum line D10 (AID 1877).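 Also: parasites grown with compound for 72 h before DNA staining.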 Also: potency is read from the fitted curve at half-maximal effect.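 As to activity change, negative = inhibition: plate controls were vehicle wells for no effect and reference inhibitor wells for full effect.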
A short description of assay [5]: qHTS for differential inhibitors of proliferation of Plasmodium falciparum line 7G8 (AID 1815).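 Also: parasite growth measured after three days of incubation.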 Also: potency is read from the fitted curve at half-maximal effect.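 As to activity change, negative = inhibition: plate controls were vehicle wells for no effect and reference inhibitor wells for full effect.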
A short description of assay [6]: qHTS for differential inhibitors of proliferation of Plasmodium falciparum line GB4 (AID 1816).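 Also: parasite growth measured after 72 h incubation.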 Also: potency is read from the fitted curve at half-maximal effect.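 As to activity change, negative = inhibition: 0% = vehicle DMSO and -100% = reference inhibitor.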 Conditions: Potency: Plasmodium falciparum GB4 proliferation inhibition.
A short description of assay [7]: qHTS for differential inhibitors of proliferation of Plasmodium falciparum line 3D7 (AID 1876). Also: potency is read from the fitted curve at half-maximal effect.
The target in assay [8] is alpha-glucosidase (Oryza sativa, rice) (UniProt Q653V4). Kind of assay: Counterscreen for Glucocerebrosidase Inhibitors: qHTS Assay for Rice alpha-Glucosidase at pH 5.0 (AID 997).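 Also: 0% = full activity with enzyme and -100% = basal without enzyme.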 The procedure, abridged: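 Rice alpha-glucosidase (4 nM final) with 400 uM 4-methylumbelliferyl-alpha-D-glucopyranoside in citrate buffer pH 5.0, 20 min at room temperature, stopped at pH 10; fluorescence 365/440 nm, compounds 0.7 nM–77 uM, AC50 from Hill fits.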

Assay [9] can be described thus: qHTS Assay for Lipid Storage Modulators (AID 1519; calls by dose curve; as to activity change, negative = inhibition: % is scaled to controls: 0 for no effect and ±100 for the full control effect). The settings on record: Drosophila S3 cells, BODIPY lipid droplet/cell ratio, laser cytometry, cells loaded with oleic acid. An outline of the steps: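 Cells seeded at 5,000 per well were treated with compounds over a concentration series and loaded with oleic acid (400 uM, as added). Lipid droplet fluorescence (488 nm excitation, 500-530 nm channel) was read by laser-scanning cytometry and normalized to 20 uM Triacsin C.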

DNA repair nuclease/redox regulator APEX1 (Homo sapiens), sequence (P27695 whole entry, looked up): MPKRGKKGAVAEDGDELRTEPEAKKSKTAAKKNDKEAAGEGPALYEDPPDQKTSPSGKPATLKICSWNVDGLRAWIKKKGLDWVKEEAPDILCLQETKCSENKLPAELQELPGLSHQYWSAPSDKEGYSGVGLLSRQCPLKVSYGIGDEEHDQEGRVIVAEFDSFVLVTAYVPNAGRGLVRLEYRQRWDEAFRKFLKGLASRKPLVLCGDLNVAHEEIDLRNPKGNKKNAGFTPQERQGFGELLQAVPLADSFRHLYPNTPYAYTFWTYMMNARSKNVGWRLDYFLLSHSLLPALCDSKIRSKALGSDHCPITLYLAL

On to `O=C1O/C(=C/Br)CCC1c1cccc2ccccc12` (stereo not given), for which the Potency result in assay [1], in [2], in assay [3] and in [4] was “inactive” throughout.
Regarding `CC[C@@H](C)[C@H]1O[C@]2(CC[C@@H]1C)C[C@@H]1C[C@@H](C/C=C(\C)[C@@H](O[C@H]3C[C@H](OC)[C@@H](O[C@H]4C[C@H](OC)[C@@H](O)[C@H](C)O4)[C@H](C)O3)[C@@H](C)/C=C/C=C3\CO[C@@H]4[C@H](O)C(C)=C[C@@H](C(=O)O1)[C@]34O)O2`, the Potency result in assay [2] was “inactive”. The Potency was 2 µM (active) in [5], 1.12 µM (active) in assay [6], 0.794 µM (active) in assay [7] and 2.51 µM (active) in [4].
For `CC(C)Cc1ccc([C@H](C)C(=O)O)cc1`, the compound was called inactive in [8]. Moreover, the Potency result in assay [1], in [2], in [5], in assay [6], in [7] and in [4] was “inactive” in each case.
As to `Cn1cc(C2=C(c3ccc(Cl)cc3Cl)C(=O)NC2=O)c2ccccc21`, the call in assay [8] was inactive. Further, the Potency in assay [1] was 35.5 µM (active); in assay [5], 10 µM (active). Moreover, in assay [2], the Potency entry is “inactive”.
Consider `Oc1cc(O)cc(/C=C/c2ccc(O)c(O)c2)c1`, for which the Potency result in [1] and in assay [3] was “inactive” in each case. Besides, the Potency in assay [6] is 8.91 µM (active); in assay [7], 10 µM (active).
For the compound `CCCCCCCCCCCCCCCCCC(=O)OC(CC(=O)O)C[N+](C)(C)C` (stereo not given), the Potency entry in [1], in assay [2], in assay [5], in assay [6], in assay [7] and in [4] was “inactive” throughout.
On to `Nc1ccn([C@@H]2O[C@H](CO)[C@@H](O)[C@@H]2O)c(=O)n1`, for which the Potency result in [1], in [2], in [5], in assay [6], in assay [7] and in [4] was “inactive” in each case.
As for `Brc1c(Br)c(Br)c2n[nH]nc2c1Br`, the call in assay [8] was inactive. Moreover, the Potency entry in [1], in assay [3], in assay [5], in assay [6], in assay [7] and in assay [4] was “inactive” in each case.
Consider `CC(COc1ccc(/C=C/c2ccccc2)cc1)[N+](C)(C)C` (stereo not given), for which the Potency entry in [1], in [2] and in [3] was “inactive” throughout. The Potency in assay [5] is 7.08 µM (active); in [6], 2.24 µM (active); in assay [7] it was 1.26 µM (active); in assay [4], 2.24 µM (active).
Consider `CCCCCC(O)c1cccc(OCc2ccc3ccccc3n2)c1` (stereo not given), for which the Potency result in assay [1] and in assay [2] was “inactive” throughout. Also, the results for the Potency in assay [5], in [6] and in assay [4] were 6.31 µM (active), 10 µM (active) and 15.8 µM (active), respectively.
Regarding `CC12C(=O)OC(=O)C1(C)C1CCC2O1` (stereo not given), the Potency entry in assay [1], in assay [2] and in assay [3] was “inactive” throughout. For the same compound, the Potency is 3.98 µM (active) in [5], 4.47 µM (active) in assay [6], 3.16 µM (active) in assay [7] and 2.24 µM (active) in [4].
Regarding `O=C1C(SCCO)=C(SCCO)C(=O)c2ccccc21`, the call in assay [8] was inactive. The Potency result in [1], in assay [2] and in [3] was “inactive” each time. The Potency in [5] is 3.16 µM (active); in assay [6] it was 2 µM (active); in assay [7], 2.24 µM (active); in assay [4], 11.2 µM (active).
On to `Oc1ccccc1O`, for which the compound was called inactive in assay [8]. The activity change, negative = inhibition in [9] (at 57.5 µM (top of the series)) is -4.75% (inactive). Besides, the max response is -20.2% in assay [9] (measured here: cell count channel max response) and -25.6% in assay [9] (measured here: lipid channel max response). For the same compound, the Potency entry in assay [2] is “inactive”.
With `CN1CCc2ccccc2Cc2[nH]c3ccccc3c2CC1`, in assay [8], the call was inactive. In addition, the Potency entry in assay [1], in assay [2] and in assay [3] was “inactive” throughout. Moreover, the Potency in assay [5] was 7.08 µM (active); in [6] it was 10 µM (active); in assay [7], 7.08 µM (active); in [4], 12.6 µM (active).
For the compound `N#C/C(=C\c1c[nH]c2ccccc12)C(=O)c1ccc(O)c(O)c1`, in assay [8], the compound was classed as inactive. The Potency entry in assay [1] and in assay [3] was “inactive” throughout. In addition, the Potency in [6] is 12.6 µM (active); in assay [7], 12.6 µM (active); in assay [4], 15.8 µM (active).
Consider `C=C[C@H]1CN2CC[C@@H]1C[C@@H]2[C@@H](O)c1ccnc2ccc(OC)cc12`, for which, in [8], the call was inactive.
Regarding `Oc1cc2c(cc1O)CN(C(=S)NCCc1ccc(Cl)cc1)CCC2`, the outcome in assay [8] was inactive. Moreover, the Potency entry in assay [1], in assay [2] and in [3] was “inactive” each time. Further, the Potency is 8.91 µM (active) in [5] and 12.6 µM (active) in assay [4].
Turning to `C[N+]1(C)CCC(OC(=O)C(c2ccccc2)c2ccccc2)CC1`, in assay [8], the compound was classed as inactive.
`Cc1ccc(O)c(N=Nc2ccccc2)n1`: the outcome in [8] was inactive. Moreover, the Potency result in assay [1] and in assay [2] was “inactive” in each case. In addition, the Potency in [5] was 11.2 µM (active); in assay [6] it was 12.6 µM (active).
For the compound `C=C[C@@H]1CN2CC[C@@H]1C[C@H]2[C@H](O)c1ccnc2ccc(OC)cc12`, the Potency entry in assay [1] and in [2] was “inactive” each time.
Take `NC[C@@H]1O[C@H](C23CC4CC(CC(C4)C2)C3)Cc2c1ccc(O)c2O`: in [8], the compound was called inactive. In addition, the Potency entry in assay [1], in assay [2] and in [3] was “inactive” in each case. Moreover, the Potency in assay [5] was 2 µM (active); in assay [6] it was 2 µM (active); in [7], 2.24 µM (active); in [4], 3.16 µM (active).
Regarding `CC(C)(C=O)Cc1cc(C(C)(C)C)c(O)c(C(C)(C)C)c1`, in [8], the outcome was inactive. Further, the Potency result in assay [1], in [2], in assay [5], in [6], in assay [7] and in [4] was “inactive” each time.
Take `COc1ccc(NC(=O)/C=C/c2ccc(Cl)cc2)cc1`: the Potency result in [1] and in [2] was “inactive” throughout. Also, the Potency in [5] was 10 µM (active); in assay [6] it was 11.2 µM (active); in assay [7], 11.2 µM (active); in assay [4], 8.91 µM (active).
